Compounds without any hit were thinned out: in the full panel of roughly 79,000, 15% have a hit. A number with no mark means an inactive call. Active and inactive are the calls of the source. No stated cut-off is given here; in the data, active means growth inhibition above about 70%; inactive means the rest.
Assays:
[1] = NCI Yeast Anticancer Drug Screen. Data for the wt1 strain (AID 149);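 further: 0% = growth of vehicle-treated wt1 cultures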; details: S. cerevisiae wt1 strain (SPY 50644) growth inhibition, stronger effect = higher value
In short: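 Growth inhibition read against vehicle controls after compound exposure of the wt1 yeast strain.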

[2] = NCI Yeast Anticancer Drug Screen. Data for the rad50EPP+ strain (AID 151);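 further: 0% = growth of vehicle-treated control cultures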; details: S. cerevisiae rad50 mutant strain, stronger effect = higher value
In short: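 Genetically defined yeast (rad50EPP+, DNA damage repair alteration) is grown with compound, and inhibition of growth is expressed relative to vehicle-treated controls.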

[3] = NCI Yeast Anticancer Drug Screen. Data for the mgt1 strain (AID 153); details: S. cerevisiae mgt1 mutant growth inhibition, stronger effect = higher value
In short: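 In the mgt1 strain, test compounds were added and growth inhibition was determined relative to vehicle-treated controls.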

[4] = NCI Yeast Anticancer Drug Screen. Data for the rad50 strain (AID 155);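 further: 0% = growth of vehicle-only cultures of the same strain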; details: S. cerevisiae rad50 strain growth inhibition, stronger effect = higher value
In short: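 Readout: growth inhibition relative to vehicle-treated cultures. Compound exposure was carried out in a genetically defined yeast strain deficient in DNA damage repair.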

[5] = NCI Yeast Anticancer Drug Screen. Data for the mec2-1 strain (AID 157); details: S. cerevisiae mec2-1 strain, stronger effect = higher value
In short: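 Each compound was tested on mec2-1 yeast, a strain altered in DNA damage repair or cell cycle control. Growth inhibition is reported relative to vehicle.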

[6] = NCI Yeast Anticancer Drug Screen. Data for the rad14 strain (AID 159);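 further: 0% = growth of vehicle-treated control cultures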; details: S. cerevisiae rad14 strain growth inhibition, stronger effect = higher value
In short: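 Growth inhibition vs vehicle controls; genetically altered yeast strain (DNA damage repair defect) treated with test compounds.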

[7] = NCI Yeast Anticancer Drug Screen. Data for the sgs1 mgt1 strain (AID 161);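 further: 0% = growth of cultures given vehicle only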; details: S. cerevisiae sgs1 mgt1 strain, stronger effect = higher value
In short: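 Test agents were incubated with a DNA-repair-mutant yeast strain. Growth was then read and compared against vehicle-treated controls.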

[8] = NCI Yeast Anticancer Drug Screen. Data for the CLN2oe strain (AID 163);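 further: 0% = growth of vehicle-only control cultures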; details: S. cerevisiae CLN2oe strain, stronger effect = higher value
In short: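 First, the altered yeast strain was treated with each compound; second, its growth was measured; finally, inhibition was derived by comparison with vehicle controls.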

[9] = NCI Yeast Anticancer Drug Screen. Data for the cln2 rad14 strain (AID 165);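 further: 0% = growth equal to vehicle treated cultures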; details: S. cerevisiae cln2 rad14 strain, stronger effect = higher value
In short: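 Test compounds were added to cln2 rad14 yeast cultures; inhibition of growth was then determined by comparison with vehicle treatment.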

[10] = NCI Yeast Anticancer Drug Screen. Data for the bub3 strain (AID 167); details: S. cerevisiae bub3 mutant strain, stronger effect = higher value
In short: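 Readout: yeast growth inhibition, expressed relative to vehicle-only wells. The test organism is a mutant strain from a panel with lesions in DNA repair or checkpoint genes.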

[11] = NCI Yeast Anticancer Drug Screen. Data for the wt2 strain (AID 169);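 further: 0% = growth of vehicle-treated yeast cultures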; details: S. cerevisiae wt2 strain growth inhibition, stronger effect = higher value
In short: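 The panel's yeast strains carry defined changes in DNA repair or cell cycle genes. Each strain is grown with compound, and growth loss is scored relative to vehicle.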

[12] = NCI Yeast Anticancer Drug Screen. Data for the mlh1 strain (AID 171);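 further: 0% = growth of vehicle-treated control cultures of the same strain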; details: S. cerevisiae mlh1 strain growth inhibition, stronger effect = higher value
In short: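 Inhibition values reflect reduced yeast growth in the presence of compound, referenced to vehicle controls, using a strain chosen for its alteration in DNA repair or cell cycle control.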

[13] = NCI Yeast Anticancer Drug Screen. Data for the sgs1 strain (AID 173);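 further: 0% = growth of vehicle-only control cultures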; details: S. cerevisiae sgs1 mutant, stronger effect = higher value
In short: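 Vehicle-treated cultures served as reference for growth inhibition of a yeast strain altered in DNA damage repair or cell cycle control after compound exposure.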

[14] = NCI Yeast Anticancer Drug Screen. Data for the mlh1 rad18 strain (AID 175); details: S. cerevisiae mlh1 rad18 strain growth inhibition, stronger effect = higher value
In short: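 Inhibition values reflect reduced growth of mutant yeast versus vehicle-treated controls following compound exposure; the mutations affect DNA damage repair.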

[15] = NCI Yeast Anticancer Drug Screen. Data for the rad18 strain (AID 177); details: S. cerevisiae rad18 mutant growth inhibition, stronger effect = higher value
In short: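 Steps: expose repair-mutant yeast to compound; measure growth; express as inhibition relative to vehicle control.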

[16] = at 5.0 µM (retest, dose inferred, filed as 0.5)
[17] = at 50.0 µM (retest, dose inferred, filed as 5.0)

CCCCCCC(CCl)c1sc(-c2csc(CCNC(=O)OC(C)(C)C)n2)nc1C(=O)OC (stereo not drawn)
growth inhibition ([1]; at 1.2 µM): -1%
growth inhibition ([1]; at 3.7 µM): -4%
growth inhibition ([1]; at 11.0 µM): -5%
growth inhibition ([1]; at 33.0 µM): -5%
growth inhibition ([1]; at 100.0 µM): 30%
growth inhibition ([2]; at 1.2 µM): -1%
growth inhibition ([2]; at 3.7 µM): 1%
growth inhibition ([2]; at 11.0 µM): 2%
growth inhibition ([2]; at 33.0 µM): 4%
growth inhibition ([2]; at 100.0 µM): 19%
growth inhibition ([3]; at 1.2 µM): -1%
growth inhibition ([3]; at 3.7 µM): -3%
growth inhibition ([3]; at 11.0 µM): -6%
growth inhibition ([3]; at 33.0 µM): 2%
growth inhibition ([3]; at 100.0 µM): 98% (active)
growth inhibition ([4]; at 1.2 µM): -1%
growth inhibition ([4]; at 3.7 µM): 1%
growth inhibition [4, 16]: -23%
growth inhibition ([4]; at 11.0 µM): 5%
growth inhibition ([4]; at 33.0 µM): 24%
growth inhibition [4, 17]: 11%
growth inhibition ([4]; at 50.0 µM): -2.85%
growth inhibition ([4]; at 100.0 µM): 97% (active)
growth inhibition ([5]; at 1.2 µM): 0%
growth inhibition ([5]; at 3.7 µM): -3%
growth inhibition [5, 16]: -11%
growth inhibition ([5]; at 11.0 µM): 0%
growth inhibition ([5]; at 33.0 µM): 6%
growth inhibition [5, 17]: 39%
growth inhibition ([5]; at 50.0 µM): 30.1%
growth inhibition ([5]; at 100.0 µM): 96% (active)
growth inhibition ([6]; at 1.2 µM): 0%
growth inhibition ([6]; at 3.7 µM): 1%
growth inhibition ([6]; at 11.0 µM): 6%
growth inhibition ([6]; at 33.0 µM): 23%
growth inhibition ([6]; at 100.0 µM): 97% (active)
growth inhibition [7, 16]: 17%
growth inhibition [7, 17]: 27%
growth inhibition ([7]; at 50.0 µM): -13.5%
growth inhibition ([8]; at 1.2 µM): -3%
growth inhibition ([8]; at 3.7 µM): -2%
growth inhibition ([8]; at 11.0 µM): -9%
growth inhibition ([8]; at 33.0 µM): -10%
growth inhibition ([8]; at 100.0 µM): 66%
growth inhibition [9, 16]: 47%
growth inhibition [9, 17]: -2%
growth inhibition ([9]; at 50.0 µM): -42.5%
growth inhibition ([10]; at 1.2 µM): -1%
growth inhibition ([10]; at 3.7 µM): 0%
growth inhibition [10, 16]: -21%
growth inhibition ([10]; at 11.0 µM): 2%
growth inhibition ([10]; at 33.0 µM): 8%
growth inhibition [10, 17]: 47%
growth inhibition ([10]; at 50.0 µM): 9.85%
growth inhibition ([10]; at 100.0 µM): 94% (active)
growth inhibition ([11]; at 1.2 µM): -3%
growth inhibition ([11]; at 3.7 µM): -5%
growth inhibition ([11]; at 11.0 µM): -5%
growth inhibition ([11]; at 33.0 µM): -6%
growth inhibition ([11]; at 100.0 µM): 97% (active)
growth inhibition ([12]; at 1.2 µM): -3%
growth inhibition ([12]; at 3.7 µM): -2%
growth inhibition ([12]; at 11.0 µM): -4%
growth inhibition ([12]; at 33.0 µM): -1%
growth inhibition ([12]; at 100.0 µM): 97% (active)
growth inhibition ([13]; at 1.2 µM): -2%
growth inhibition ([13]; at 3.7 µM): 0%
growth inhibition ([13]; at 11.0 µM): 1%
growth inhibition ([13]; at 33.0 µM): 14%
growth inhibition ([13]; at 100.0 µM): 97% (active)
growth inhibition [14, 16]: -15%
growth inhibition [14, 17]: 88% (active)
growth inhibition ([14]; at 50.0 µM): 43.5%
growth inhibition ([15]; at 1.2 µM): -2%
growth inhibition ([15]; at 3.7 µM): 2%
growth inhibition ([15]; at 11.0 µM): 16%
growth inhibition ([15]; at 33.0 µM): 65%
growth inhibition ([15]; at 100.0 µM): 96% (active)

Reference: PubChem BioAssay (NCI)
